Results as given in publication PMC5540273 (PLoS ONE, 2017).

Experiments:
Details in all cases: concentration: 1 μM, replicates: in singlicate; n = 1
HIPK3 = system: HIPK3
HIPK4 = system: HIPK4
HPK1 = system: HPK1
HUNK = system: HUNK
ICK = system: ICK
IGF1R = system: IGF1R
IKK-alpha = system: T1, IKK-alpha
T1 construct: gene CHUK

IKK-beta = system: T2, IKK-beta
T2 construct: gene IKBKB

IKK-epsilon = system: T3, IKK-epsilon
T3 construct: gene IKBKE

INSRR = system: INSRR
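Also: KINOMEscan kinase panel screen.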

Nc1ncnc2c1ncn2-c1ccc(Cl)cc1 [AH2635] was tested, and the “%Inh” value (HIPK3) was 0%, the “%Inh” value (HIPK4) was 0% and the “%Inh” value (HPK1) was 27%. The “%Inh” value (HUNK) was 19%, the “%Inh” value (ICK) was 0% and the “%Inh” value (IGF1R) was 0%. The “%Inh” value (IKK-alpha) was 0%, the “%Inh” value (IKK-beta) was 0% and the “%Inh” value (IKK-epsilon) was 30%. For the same compound, the “%Inh” value (INSRR) was 0%.
COc1ccc(-n2cnc3c(N)ncnc32)cc1 [SKF-97236] was tested, and the “%Inh” value (HIPK3) was 12%, the “%Inh” value (HIPK4) was 29% and the “%Inh” value (HPK1) was 5%. The “%Inh” value (HUNK) was 0%, the “%Inh” value (ICK) was 0% and the “%Inh” value (IGF1R) was 19%. The “%Inh” value (IKK-alpha) was 0%, the “%Inh” value (IKK-beta) was 19% and the “%Inh” value (IKK-epsilon) was 3%. For the same compound, the “%Inh” value (INSRR) was 2%.
For COc1cccc(-n2cnc3c(N)ncnc32)c1 [SKF-97416], the “%Inh” value (HIPK3) was 26%, the “%Inh” value (HIPK4) was 13% and the “%Inh” value (HPK1) was 0%. For the same compound, the “%Inh” value (HUNK) was 16%, the “%Inh” value (ICK) was 34% and the “%Inh” value (IGF1R) was 0%. For the same compound, the “%Inh” value (IKK-alpha) was 50%, the “%Inh” value (IKK-beta) was 32% and the “%Inh” value (IKK-epsilon) was 0%. The “%Inh” value (INSRR) was 5%.
For COc1cc2ncn(-c3cc(OCc4ccncc4)c(C(N)=O)s3)c2cc1OC [GSK336313], the “%Inh” value (HIPK3) was 21%, the “%Inh” value (HIPK4) was 0% and the “%Inh” value (HPK1) was 21%. For the same compound, the “%Inh” value (HUNK) was 0%, the “%Inh” value (ICK) was 4% and the “%Inh” value (IGF1R) was 0%. The “%Inh” value (IKK-alpha) was 0%, the “%Inh” value (IKK-beta) was 0% and the “%Inh” value (IKK-epsilon) was 26%. For the same compound, the “%Inh” value (INSRR) was 99.3%.
For Cn1c(=O)c(F)c(Nc2ccc(I)cc2F)c2c(=O)n(OC[C@H](O)CO)cnc21, the “%Inh” value (HIPK3) was 0%, the “%Inh” value (HIPK4) was 81% and the “%Inh” value (HPK1) was 0%. The “%Inh” value (HUNK) was 0%, the “%Inh” value (ICK) was 0% and the “%Inh” value (IGF1R) was 0%. For the same compound, the “%Inh” value (IKK-alpha) was 0%, the “%Inh” value (IKK-beta) was 0% and the “%Inh” value (IKK-epsilon) was 0%. For the same compound, the “%Inh” value (INSRR) was 0%.
For Nc1nc(-c2ccccc2F)c(-c2ccnc3ccccc23)s1 [GW560459], the “%Inh” value (HIPK3) was 3%, the “%Inh” value (HIPK4) was 0% and the “%Inh” value (HPK1) was 7%. For the same compound, the “%Inh” value (HUNK) was 12%, the “%Inh” value (ICK) was 0% and the “%Inh” value (IGF1R) was 20%. For the same compound, the “%Inh” value (IKK-alpha) was 28%, the “%Inh” value (IKK-beta) was 9% and the “%Inh” value (IKK-epsilon) was 18%. The “%Inh” value (INSRR) was 0%.
In the case of Cc1nc(N(C)[C@H]2CN(C(=O)CC#N)CC[C@H]2C)c2cc[nH]c2n1, the “%Inh” value (HIPK3) is reported as 9%, the “%Inh” value (HIPK4) is reported as 0% and the “%Inh” value (HPK1) is reported as 0%. The “%Inh” value (HUNK) was 0%, the “%Inh” value (ICK) was 0% and the “%Inh” value (IGF1R) was 0%. The “%Inh” value (IKK-alpha) was 0%, the “%Inh” value (IKK-beta) was 5% and the “%Inh” value (IKK-epsilon) was 0%. For the same compound, the “%Inh” value (INSRR) was 0%.
COc1cccc(C2=C(Nc3cccc(C(=O)O)c3)C(=O)NC2=O)c1 [SB-390770] was tested, and the “%Inh” value (HIPK3) was 1%, the “%Inh” value (HIPK4) was 7% and the “%Inh” value (HPK1) was 5%. The “%Inh” value (HUNK) was 20%, the “%Inh” value (ICK) was 0% and the “%Inh” value (IGF1R) was 8%. The “%Inh” value (IKK-alpha) was 0%, the “%Inh” value (IKK-beta) was 6% and the “%Inh” value (IKK-epsilon) was 0%. For the same compound, the “%Inh” value (INSRR) was 19%.
For O=C(Nc1n[nH]c2nc(-c3ccccc3)c(Cl)cc12)C1CC1 [SB-734909], the “%Inh” value (HIPK3) was 33%, the “%Inh” value (HIPK4) was 0% and the “%Inh” value (HPK1) was 11%. The “%Inh” value (HUNK) was 20%, the “%Inh” value (ICK) was 29% and the “%Inh” value (IGF1R) was 0%. The “%Inh” value (IKK-alpha) was 43%, the “%Inh” value (IKK-beta) was 56% and the “%Inh” value (IKK-epsilon) was 0%. For the same compound, the “%Inh” value (INSRR) was 8%.
In the case of COc1cc2nccc(Nc3cccc(Oc4ccccc4)c3)c2cc1OC.Cl [GW284543], the “%Inh” value (HIPK3) is reported as 0%, the “%Inh” value (HIPK4) is reported as 21% and the “%Inh” value (HPK1) is reported as 2%. For the same compound, the “%Inh” value (HUNK) was 15%, the “%Inh” value (ICK) was 0% and the “%Inh” value (IGF1R) was 14%. For the same compound, the “%Inh” value (IKK-alpha) was 0%, the “%Inh” value (IKK-beta) was 0% and the “%Inh” value (IKK-epsilon) was 0%. The “%Inh” value (INSRR) was 0%.
With O=C(NCCNc1ccnc(Nc2ccc(F)cc2)n1)Nc1ccc2c(c1)OCO2 [GSK1379882] the “%Inh” value (HIPK3) was 9%, the “%Inh” value (HIPK4) was 0% and the “%Inh” value (HPK1) was 37%. For the same compound, the “%Inh” value (HUNK) was 1%, the “%Inh” value (ICK) was 0% and the “%Inh” value (IGF1R) was 0%. The “%Inh” value (IKK-alpha) was 3%, the “%Inh” value (IKK-beta) was 7% and the “%Inh” value (IKK-epsilon) was 14%. For the same compound, the “%Inh” value (INSRR) was 0%.
In the case of Cc1ccc(-c2ccc3c(ccc4sc5c(c43)NC[C@@H](C)N=C5N(C)C)n2)cn1, the “%Inh” value (HIPK3) is reported as 0%, the “%Inh” value (HIPK4) is reported as 9% and the “%Inh” value (HPK1) is reported as 8%. The “%Inh” value (HUNK) was 5%, the “%Inh” value (ICK) was 0% and the “%Inh” value (IGF1R) was 0%. The “%Inh” value (IKK-alpha) was 11%, the “%Inh” value (IKK-beta) was 0% and the “%Inh” value (IKK-epsilon) was 0%. The “%Inh” value (INSRR) was 0%.
In the case of Nc1ncnc2c1ncn2-c1cccc2ccccc12 [SKF-97184], the “%Inh” value (HIPK3) is reported as 0%, the “%Inh” value (HIPK4) is reported as 7% and the “%Inh” value (HPK1) is reported as 2%. For the same compound, the “%Inh” value (HUNK) was 45%, the “%Inh” value (ICK) was 0% and the “%Inh” value (IGF1R) was 0%. The “%Inh” value (IKK-alpha) was 16%, the “%Inh” value (IKK-beta) was 3% and the “%Inh” value (IKK-epsilon) was 0%. The “%Inh” value (INSRR) was 0%.
For COc1cc(Nc2nccc(N3CCC(NC(=O)C4COc5ccccc5O4)C3)n2)cc(OC)c1OC (stereo not drawn) [GSK1379761], the “%Inh” value (HIPK3) was 0%, the “%Inh” value (HIPK4) was 0% and the “%Inh” value (HPK1) was 51%. The “%Inh” value (HUNK) was 30%, the “%Inh” value (ICK) was 0% and the “%Inh” value (IGF1R) was 0%. The “%Inh” value (IKK-alpha) was 21%, the “%Inh” value (IKK-beta) was 0% and the “%Inh” value (IKK-epsilon) was 0%. The “%Inh” value (INSRR) was 0%.
For O=C(Nc1n[nH]c2nc(-c3ccccc3)c(Br)cc12)C1CC1 [SB-708998], the “%Inh” value (HIPK3) was 0%, the “%Inh” value (HIPK4) was 6% and the “%Inh” value (HPK1) was 20%. For the same compound, the “%Inh” value (HUNK) was 0%, the “%Inh” value (ICK) was 0% and the “%Inh” value (IGF1R) was 1%. The “%Inh” value (IKK-alpha) was 0%, the “%Inh” value (IKK-beta) was 5% and the “%Inh” value (IKK-epsilon) was 2%. The “%Inh” value (INSRR) was 9%.
In the case of CCn1c(-c2nonc2N)nc2ccccc21 [SB-693162/GW549034], the “%Inh” value (HIPK3) is reported as 62%, the “%Inh” value (HIPK4) is reported as 1% and the “%Inh” value (HPK1) is reported as 7%. The “%Inh” value (HUNK) was 36%, the “%Inh” value (ICK) was 64% and the “%Inh” value (IGF1R) was 0%. The “%Inh” value (IKK-alpha) was 23%, the “%Inh” value (IKK-beta) was 49% and the “%Inh” value (IKK-epsilon) was 29%. The “%Inh” value (INSRR) was 48%.
For CCCC(=O)Nc1n[nH]c2ncc(-c3cccc4ccccc34)cc12 [SB-642057], the “%Inh” value (HIPK3) was 11%, the “%Inh” value (HIPK4) was 26% and the “%Inh” value (HPK1) was 31%. For the same compound, the “%Inh” value (HUNK) was 30%, the “%Inh” value (ICK) was 45% and the “%Inh” value (IGF1R) was 16%. For the same compound, the “%Inh” value (IKK-alpha) was 9%, the “%Inh” value (IKK-beta) was 30% and the “%Inh” value (IKK-epsilon) was 27%. For the same compound, the “%Inh” value (INSRR) was 0%.
In the case of Cc1cccc(-c2nc(Nc3ccc4c(cnn4C)c3)c3ccccc3n2)n1 [GW876731], the “%Inh” value (HIPK3) is reported as 0%, the “%Inh” value (HIPK4) is reported as 14% and the “%Inh” value (HPK1) is reported as 0%. For the same compound, the “%Inh” value (HUNK) was 35%, the “%Inh” value (ICK) was 10% and the “%Inh” value (IGF1R) was 0%. For the same compound, the “%Inh” value (IKK-alpha) was 1%, the “%Inh” value (IKK-beta) was 13% and the “%Inh” value (IKK-epsilon) was 21%. For the same compound, the “%Inh” value (INSRR) was 15%.
